Test [1] concerns Sodium/Iodide Symporter (NIS), SLC5A5 (gene 6528). Kind of test: CPHEA_Stoker_NIS_Inhibition_RAIU: CPHEA's Radioactive Iodide Uptake (RAIU) Assay for Sodium/Iodide Symporter (NIS) Inhibition, Stoker and Laws Labs (AID 2283841). In a few lines:
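hNIS-HEK293T-EPA cells incubated 2 h at room temperature with compound (0.001–100 uM, 0.5% DMSO) and 329 pM final 125I in HBSS/10 mM HEPES, pH 7.4. Intracellular 125I counted; normalised to DMSO maximal uptake, triplicate, three biological replicates.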

Test [2] is described as follows: CPHEA_Stoker_NIS_Cytotoxicity: Cytotoxicity Assessment for CPHEA's Radioactive Iodide Uptake (RAIU) Assay for Sodium/Iodide Symporter (NIS) Inhibition, Stoker and Laws Labs (AID 2283897).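 On AC50: active means loss of ATP signal versus DMSO meaning cytotoxicity.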 Summed up: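 hNIS-HEK293T-EPA cells, human NIS expressed in HEK293T, treated 2 h with chemicals (0.001–100 uM, 0.5% final DMSO). ATP content read by CellTiter-Glo luminescence; loss of signal analysed relative to DMSO.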

Test [3] in a line: CEETOX_H295R_11DCORT_noMTC: CeeTox H295R High-throughput Steroidogenesis Assay for 11-Deoxycortisol (11DCORT), maximum tolerated concentration (MTC) filtered results only (AID 2283911; active means hit-call score of the fitted dose curve at least 0.9, where 1 is the maximum; inactive means score below 0.9). To be noted: actives raise or lower the signal. In a few lines:
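Values carry no filtering for maximum tolerated concentration: medium from forskolin-primed (10 uM, 48 h) H295R cells after 48 h chemical exposure (0.1% DMSO) was MTBE-extracted, and 11-deoxycortisol quantified by reverse-phase HPLC-MS/MS. Fitting was bidirectional against DMSO.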

Test [4] in a line: CEETOX_H295R_OHPREG_noMTC: CeeTox H295R High-throughput Steroidogenesis Assay for OH-Pregnenolone (OHPREG), maximum tolerated concentration (MTC) filtered results only (AID 2283912; active means hit-call score of the fitted dose curve at least 0.9, where 1 is the maximum; inactive means score below 0.9). To be noted: actives raise or lower the signal. In a few lines:
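H295R cells prestimulated 48 h with 10 uM forskolin, then exposed 48 h to compound (0.1% DMSO). 17alpha-hydroxypregnenolone in medium measured by MTBE extraction and HPLC-MS/MS; bidirectional fit vs DMSO, concentrations not MTT/MTC-filtered.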

The nature of test [5]: CEETOX_H295R_OHPROG_noMTC: CeeTox H295R High-throughput Steroidogenesis Assay for OH-Progesterone (OHPROG), maximum tolerated concentration (MTC) filtered results only (AID 2283914; active means hit-call score of the fitted dose curve at least 0.9, where 1 is the maximum; inactive means score below 0.9). To be noted: actives raise or lower the signal. In a few lines: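 H295R cells prestimulated 48 h with 10 uM forskolin, then exposed 48 h to chemical (0.1% DMSO final). 17alpha-hydroxyprogesterone in medium quantified by HPLC-MS/MS after MTBE extraction; bidirectional fitting versus DMSO, concentrations not MTC-filtered.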

A short description of test [6]: CEETOX_H295R_CORTISOL_noMTC: CeeTox H295R High-throughput Steroidogenesis Assay for Cortisol, maximum tolerated concentration (MTC) filtered results only (AID 2283916; active means hit-call score of the fitted dose curve at least 0.9, where 1 is the maximum; inactive means score below 0.9). The note with it: actives raise or lower the signal. In a few lines:
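H295R human adrenal cells prestimulated 48 h with 10 uM forskolin, then exposed 48 h to chemical in 0.1% DMSO; cortisol in medium quantified by HPLC-MS/MS; bidirectional fit vs DMSO baseline, concentrations not MTT-filtered for MTC.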

Test [7] is described as follows: CEETOX_H295R_CORTIC_noMTC: CeeTox H295R High-throughput Steroidogenesis Assay for Corticosterone (CORTIC), maximum tolerated concentration (MTC) filtered results only (AID 2283917; active means hit-call score of the fitted dose curve at least 0.9, where 1 is the maximum; inactive means score below 0.9). To be noted: actives raise or lower the signal. In a few lines: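 H295R adrenal cells pre-stimulated 48 h with 10 uM forskolin, then exposed 48 h to chemical in 0.1% DMSO; corticosterone in medium quantified by HPLC-MS/MS, fitted bidirectionally versus DMSO without MTT-based concentration filtering.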

Test [8] is described as follows: CEETOX_H295R_DOC_noMTC: CeeTox H295R High-throughput Steroidogenesis Assay for DOC, maximum tolerated concentration (MTC) filtered results only (AID 2283918; active means hit-call score of the fitted dose curve at least 0.9, where 1 is the maximum; inactive means score below 0.9). To be noted: actives raise or lower the signal. Summed up: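 H295R cells prestimulated 48 h with 10 uM forskolin, then exposed 48 h to chemical in 0.1% DMSO. 11-Deoxycorticosterone in medium measured by MTBE extraction and HPLC-MS/MS; bidirectional fit vs DMSO, no MTC filter.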

Test [9] can be described thus: CEETOX_H295R_PROG_noMTC: CeeTox H295R High-throughput Steroidogenesis Assay for Progesterone (PROG), maximum tolerated concentration (MTC) filtered results only (AID 2283920; active means hit-call score of the fitted dose curve at least 0.9, where 1 is the maximum; inactive means score below 0.9). To be noted: actives raise or lower the signal. Summed up: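 H295R cells, prestimulated 48 h with 10 uM forskolin, exposed 48 h to chemical in 0.1% DMSO. Medium progesterone quantified by MTBE extraction and HPLC-MS/MS; bidirectional fit versus DMSO, concentrations not MTT-filtered.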

The nature of test [10]: CEETOX_H295R_ANDR_noMTC: CeeTox H295R High-throughput Steroidogenesis Assay for Androstenedione (ANDR), maximum tolerated concentration (MTC) filtered results only (AID 2283915; active means hit-call score of the fitted dose curve at least 0.9, where 1 is the maximum; inactive means score below 0.9). The note with it: actives raise or lower the signal. In a few lines: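 H295R cells, passage 10 or below, prestimulated 48 h with 10 uM forskolin, then exposed 48 h to chemical in 0.1% DMSO. Medium androstenedione extracted with MTBE, quantified by HPLC-MS/MS; concentrations not MTC-filtered; bidirectional fit versus DMSO.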

The target in test [11] is Nuclear receptor subfamily 1 group I member 2 (Mus musculus) (UniProt O54915). Kind of test: ATG_mPXR_XSP2: Attagene TRANS-FACTORIAL Multi-Species (XSP1) HepG2 Assay for mouse Pregnane X Receptor (PXR) (AID 2283831). In a few lines: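 Reporter transcripts measured after 24 h dosing by RT-PCR with 6-FAM labelling, HpaI digestion and capillary electrophoresis. Transiently transfected HepG2 with NR-Gal4 chimeras; increase over DMSO baseline scored.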
Nuclear receptor subfamily 1 group I member 2 (Mus musculus), sequence (O54915 whole entry, looked up, the tested form may be a part): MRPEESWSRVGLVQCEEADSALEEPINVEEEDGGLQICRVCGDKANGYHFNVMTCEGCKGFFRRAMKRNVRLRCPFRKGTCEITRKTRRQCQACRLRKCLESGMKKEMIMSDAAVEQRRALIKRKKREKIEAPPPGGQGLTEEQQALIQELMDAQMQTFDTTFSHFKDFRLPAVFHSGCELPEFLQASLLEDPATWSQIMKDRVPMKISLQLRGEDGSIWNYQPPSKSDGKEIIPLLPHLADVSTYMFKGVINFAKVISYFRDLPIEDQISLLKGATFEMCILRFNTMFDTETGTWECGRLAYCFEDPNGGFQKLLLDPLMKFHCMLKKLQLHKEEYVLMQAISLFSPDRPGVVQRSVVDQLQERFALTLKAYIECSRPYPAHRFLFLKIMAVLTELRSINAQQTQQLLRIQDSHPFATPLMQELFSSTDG

Test [12] addresses zebrafish Thyroid Hormone Receptor alpha (TRa), thraa (gene 30670) (UniProt Q98867). Kind of test: ATG_zfTRa_XSP2: Attagene TRANS-FACTORIAL Multi-Species (XSP1) HepG2 Assay for zebrafish Thyroid Hormone Receptor alpha (TRa) (AID 2283832).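 Further: actives raise zebrafish TRa-Gal4 reporter transcript above DMSO baseline.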 In a few lines:
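HepG2 cells transiently transfected with multiplexed GAL4-UAS reporter units expressing chimeric NR-Gal4 proteins; 24 h after dosing, reporter mRNA measured by RT-PCR, FAM labelling, HpaI digestion and capillary electrophoresis; gain of signal versus DMSO baseline.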

The test system of test [13] is zebrafish Peroxisome Proliferator-activated Receptor gamma (PPARg), gene 557037. Briefly: ATG_zfPPARg_XSP2: Attagene TRANS-FACTORIAL Multi-Species (XSP2) HepG2 Assay for zebrafish Peroxisome Proliferator-activated Receptor gamma (PPARg) (AID 2283833).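 Further: actives increase reporter signal over DMSO so AC50 reflects activation.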 In a few lines: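 After 24 h chemical exposure, RNA from transiently transfected HepG2 (chimeric NR-Gal4 TRANS reporters) was reverse-transcribed, PCR-amplified, 6-FAM-labelled, HpaI-cut and sized by capillary electrophoresis. Induction was scored in the positive direction relative to DMSO.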

For test [14], the system named is turtle Thyroid Hormone Receptor, alpha (TRa), gene 101949057. Kind of test: ATG_trTRa_XSP2: Attagene TRANS-FACTORIAL Multi-Species (XSP1) HepG2 Assay for turtle Thyroid Hormone Receptor, alpha (TRa) (AID 2283834).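 Further: hits raise reporter mRNA over the DMSO baseline so AC50 marks activators.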 In a few lines: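 Turtle TRa-Gal4 chimera activity in transfected human HepG2 cells: reporter transcripts quantified by RT-PCR, 6-FAM labelling and capillary electrophoresis 24 h post-dosing; positive direction versus DMSO, medium containing 3 nM 6-alpha-fluorotestosterone and 1.5 nM norgestrel.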

Test [15] is described as follows: ATG_M_61_XSP2: Attagene TRANS-FACTORIAL Multi-Species (XSP2) HepG2 Assay for M61 Transcription Factor (Internal Marker) (AID 2283835; active means hit-call score of the fitted dose curve at least 0.9, where 1 is the maximum; inactive means score below 0.9;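 further: active means a rise in signal above the DMSO baseline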). Summed up:
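HepG2 cells transiently transfected with multiple GAL4-UAS reporter units; reporter mRNA measured 24 h after dosing by RT-PCR, fluorescent labelling and capillary electrophoresis. Medium contained 3 nM 6-alpha-fluorotestosterone and 1.5 nM norgestrel; internal marker, DMSO baseline.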

The target of test [16] is zebrafish Thyroid Hormone Receptor beta (TRb), thrb (gene 30607) (UniProt Q9PVE4). Briefly: ATG_zfTRb_XSP2: Attagene TRANS-FACTORIAL Multi-Species (XSP1) HepG2 Assay for zebrafish Thyroid Hormone Receptor beta (TRb) (AID 2283836). Summed up:
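HepG2 cells transiently transfected with multiplexed GAL4-UAS reporter units expressing chimeric NR-Gal4 proteins; read 24 h after dosing. Reporter mRNA quantified by RT-PCR, 6-FAM labelling, HpaI digest and capillary electrophoresis; gain of signal fitted relative to DMSO.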

The target in test [17] is human Thyroid hormone Receptor alpha (TRa), THRA (gene 7067) (UniProt P10827). Briefly: ATG_hTRa_XSP2: Attagene TRANS-FACTORIAL Multi-Species (XSP2) HepG2 Assay for human Thyroid hormone Receptor alpha (TRa) (AID 2283838). Summed up:
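HepG2 cells transiently transfected with multiplexed GAL4-UAS reporter units and exogenous NR-GAL4 chimeras; 24 h chemical exposure with 3 nM 6-alpha-fluorotestosterone and 1.5 nM norgestrel present. Reporter mRNA measured by RT-PCR, FAM labelling, HpaI digestion, capillary electrophoresis; gain-of-signal versus DMSO.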

For test [18], the target named is frog Thyroid hormone Receptor alpha (TRa), thra-a (gene 397942) (UniProt P15204). Briefly: ATG_frTRa_XSP2: Attagene TRANS-FACTORIAL Multi-Species (XSP2) HepG2 Assay for frog Thyroid hormone Receptor alpha (TRa) (AID 2283839). Summed up:
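Reporter transcripts were measured by RT-PCR with capillary electrophoresis after 24 h dosing of HepG2 carrying transiently transfected multi-reporter units, including a chimeric frog TRa-GAL4 construct. Activity was taken as increase over DMSO vehicle.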

Test [19] addresses human Thyroid hormone Receptor beta (TRb), THRB (gene 7068) (UniProt P10828). Kind of test: ATG_hTRb_XSP2: Attagene TRANS-FACTORIAL Multi-Species (XSP2) HepG2 Assay for human Thyroid hormone Receptor beta (TRb) (AID 2283840).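 Further: actives raise reporter mRNA so potency reflects agonist-like gain of signal.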 In a few lines:
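Activity of exogenous human TRb–Gal4 fusion measured by reporter mRNA from RT-PCR and capillary electrophoresis, 24 h after dosing transfected HepG2. 6-alpha-fluorotestosterone (3 nM) and norgestrel (1.5 nM) present. Gain-of-signal fit relative to DMSO.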

Several values for one entry are separate records, joined by “and”; a condition that tells them apart may be missing. Identical values can stand only once. Results filed as inconclusive are left out. Some compounds were tested as several samples or in several runs, with calls that do not always agree. Activity calls are given as the source filed them. How the source made its calls, unless noted: active means hit-call score of the fitted dose curve at least 0.9, where 1 is the maximum; inconclusive means response in the unintended direction; inactive means score below 0.9.

In PubChem BioAssay (EPA / NIEHS) one finds outcome and AC50 data, which are given here for 19 compounds.

zebrafish Thyroid Hormone Receptor alpha (TRa), thraa (gene 30670), sequence (Q98867 whole entry, looked up, the tested form may be a part): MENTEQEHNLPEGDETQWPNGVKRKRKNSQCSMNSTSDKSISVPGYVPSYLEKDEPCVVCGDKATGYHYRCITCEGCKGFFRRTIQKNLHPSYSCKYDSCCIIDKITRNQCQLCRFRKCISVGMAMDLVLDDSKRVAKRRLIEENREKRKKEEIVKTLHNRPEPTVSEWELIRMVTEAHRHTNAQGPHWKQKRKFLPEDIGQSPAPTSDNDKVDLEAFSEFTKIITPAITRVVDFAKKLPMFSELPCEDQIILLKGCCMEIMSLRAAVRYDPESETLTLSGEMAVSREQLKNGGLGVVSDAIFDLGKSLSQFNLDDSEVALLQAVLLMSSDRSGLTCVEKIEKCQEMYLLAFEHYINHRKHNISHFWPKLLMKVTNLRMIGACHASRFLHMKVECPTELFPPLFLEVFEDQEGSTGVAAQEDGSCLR
human Thyroid hormone Receptor alpha (TRa), THRA (gene 7067), sequence (P10827 whole entry, looked up, the tested form may be a part): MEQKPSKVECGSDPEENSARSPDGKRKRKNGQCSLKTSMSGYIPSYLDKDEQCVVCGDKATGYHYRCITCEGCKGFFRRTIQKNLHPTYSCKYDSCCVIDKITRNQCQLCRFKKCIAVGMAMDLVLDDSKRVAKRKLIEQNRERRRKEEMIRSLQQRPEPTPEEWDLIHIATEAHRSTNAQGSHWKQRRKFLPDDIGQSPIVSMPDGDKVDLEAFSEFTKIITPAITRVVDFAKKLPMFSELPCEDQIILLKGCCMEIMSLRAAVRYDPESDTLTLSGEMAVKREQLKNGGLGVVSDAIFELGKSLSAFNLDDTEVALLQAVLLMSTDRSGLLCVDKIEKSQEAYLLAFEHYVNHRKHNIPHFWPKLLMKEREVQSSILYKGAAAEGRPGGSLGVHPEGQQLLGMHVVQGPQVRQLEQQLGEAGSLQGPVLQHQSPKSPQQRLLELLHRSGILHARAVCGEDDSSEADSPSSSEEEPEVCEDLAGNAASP
human Thyroid hormone Receptor beta (TRb), THRB (gene 7068), sequence (P10828 whole entry, looked up, the tested form may be a part): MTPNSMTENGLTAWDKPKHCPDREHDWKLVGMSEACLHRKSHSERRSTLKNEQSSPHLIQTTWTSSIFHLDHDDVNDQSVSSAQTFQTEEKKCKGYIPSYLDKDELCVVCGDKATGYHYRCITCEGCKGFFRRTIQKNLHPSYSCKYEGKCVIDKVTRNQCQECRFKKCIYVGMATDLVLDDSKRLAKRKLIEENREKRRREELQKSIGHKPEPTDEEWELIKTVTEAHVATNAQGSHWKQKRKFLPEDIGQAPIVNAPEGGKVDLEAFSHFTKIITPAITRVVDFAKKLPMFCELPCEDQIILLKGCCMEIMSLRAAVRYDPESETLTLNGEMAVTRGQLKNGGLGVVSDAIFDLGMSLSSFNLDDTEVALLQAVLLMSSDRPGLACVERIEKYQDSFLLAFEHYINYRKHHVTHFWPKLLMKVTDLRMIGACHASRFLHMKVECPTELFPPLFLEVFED
zebrafish Thyroid Hormone Receptor beta (TRb), thrb (gene 30607), sequence (Q9PVE4 whole entry, looked up, the tested form may be a part): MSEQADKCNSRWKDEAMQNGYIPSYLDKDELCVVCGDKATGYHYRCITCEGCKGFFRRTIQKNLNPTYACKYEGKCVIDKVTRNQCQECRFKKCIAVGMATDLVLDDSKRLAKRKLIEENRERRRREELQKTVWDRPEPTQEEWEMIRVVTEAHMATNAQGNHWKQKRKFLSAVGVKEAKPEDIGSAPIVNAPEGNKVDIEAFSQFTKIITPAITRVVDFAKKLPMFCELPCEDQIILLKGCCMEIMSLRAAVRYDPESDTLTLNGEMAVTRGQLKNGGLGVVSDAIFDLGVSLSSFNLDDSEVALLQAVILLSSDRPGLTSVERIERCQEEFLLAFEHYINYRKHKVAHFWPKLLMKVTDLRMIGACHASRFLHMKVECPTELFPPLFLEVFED
frog Thyroid hormone Receptor alpha (TRa), thra-a (gene 397942), sequence (P15204 whole entry, looked up, the tested form may be a part): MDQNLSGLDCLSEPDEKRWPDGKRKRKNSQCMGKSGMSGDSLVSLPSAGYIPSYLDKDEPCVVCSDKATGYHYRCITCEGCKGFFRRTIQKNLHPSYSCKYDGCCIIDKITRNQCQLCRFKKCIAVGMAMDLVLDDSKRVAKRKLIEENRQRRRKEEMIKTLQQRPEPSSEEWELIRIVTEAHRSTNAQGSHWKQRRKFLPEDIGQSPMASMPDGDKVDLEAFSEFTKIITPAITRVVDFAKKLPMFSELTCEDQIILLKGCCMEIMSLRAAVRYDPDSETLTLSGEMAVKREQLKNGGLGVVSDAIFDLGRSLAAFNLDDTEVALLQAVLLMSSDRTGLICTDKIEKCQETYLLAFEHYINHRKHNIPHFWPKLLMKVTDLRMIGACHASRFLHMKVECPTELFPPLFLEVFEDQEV

With `CC(=Cc1ccccc1)[N+](=O)[O-]`, the result in test [1] and in test [2] was inactive.

In the case of `N#CCCC(Br)(C#N)CBr` (stereo not given), the result in test [1] and in [2] was inactive.

For `CC1(C)[C@H](C(=O)O[C@H](C#N)c2cccc(Oc3ccccc3)c2)[C@@H]1/C=C(\Cl)C(F)(F)F`, in test [1], the outcome was inactive.

On to `C=CC(Cl)CCl` (stereo not given), for which the result in test [1] and in test [2] was inactive.

For `Cc1cc(Cl)ccc1N`, the outcome in test [3], in test [4], in [6], in test [7] and in [8] was inactive. In addition, the AC50 in test [5] is 25.5 µM (active); in test [9], 24.1 µM (active).

Regarding `c1cc[c]([Sb]([c]2ccccc2)[c]2ccccc2)cc1`, the compound was classed as inactive in [3] and in [8]. Also, the AC50 was 50 µM (active) in [4]; 1.53 µM (active) in test [5]; 27.8 µM (active) in [10]; 11.3 µM (active) in [6]; 8.85 µM (active) in test [7]; 10.8 µM (active) in [9].

In the case of `CC(C)(C)c1ccccc1O`, in test [2], the result was inactive.

Consider `Oc1c(Br)cc(Br)cc1Br`, for which the result in test [1] and in test [2] was inactive.

Turning to `CC(O)(CS(=O)(=O)c1ccc(F)cc1)C(=O)Nc1ccc(C#N)c(C(F)(F)F)c1` (stereo not given), the AC50 in test [11] was 4.25 µM (active); in test [19], 155 µM (active); in [1] it was 9.92 µM (active); in test [2] it was 88.7 µM (active). Also, the result in test [12], in test [13], in test [14], in test [15], in test [16] and in [17] was inactive. Further, the call in test [18] and in [19] was inactive.

For the compound `O=C(NC(=O)c1c(F)cccc1F)Nc1cc(Cl)c(OC(F)(F)C(F)C(F)(F)F)cc1Cl` (stereo not given), the outcome in test [1] and in test [2] was inactive.

`Cc1cc(Cl)ccc1OC(C)C(=O)O` (stereo not given): the result in test [1] was inactive.

On to `CCC[CH2][Sn]([CH2]CCC)([CH2]CCC)[CH2]CCC`, for which the result in test [1] and in test [2] was inactive.

Regarding `O=S1OC[C@@H]2[C@H](CO1)[C@]1(Cl)C(Cl)=C(Cl)[C@@]2(Cl)C1(Cl)Cl` (stereo not given in full), the result in [1] and in [2] was inactive.

`CCCCCCCCCCCCOS(=O)(=O)O`: the result in [1] and in test [2] was inactive.

`CCOP(=S)(OCC)O/N=C(\C#N)c1ccccc1`: the AC50 in test [11] is 4.3 µM (active) and 2.37 µM (active). The call in test [12], in [13], in test [14], in test [15], in test [16] and in test [17] was inactive. The call in [18], in [19], in test [1] and in test [2] was inactive.

In the case of `CCC[CH2][Sn]([Cl])([Cl])[CH2]CCC`, the AC50 in test [1] was 3.24 µM (active). Besides, the result in [2] was inactive.

For `O=C(O)C1(c2ccc3c(c2)OC[C@H](Cc2ccc(-c4ccccc4)cc2)[C@H]3O)CCCC1`, the result in [1] and in [2] was inactive.

Consider `N#CS`, for which, in test [1], the AC50 is 6.43 µM (active). The outcome in test [2] was inactive.

For the compound `CCCCCCCCCCCCc1cccc(S(=O)(=O)O)c1`, the result in [1] and in [2] was inactive.
